Where “and” joins values, the source holds several entries; their conditions need not be identical. Equal entries are not always repeated. Calls of active or inactive are those of the source. Unless noted, no rule for the calls is given here. Starred links: 1 amine or outer side, 2 acyl side, 3 side chain; linkers in the order of their positions; H or OH if unused. Positions of bridges follow the written chain, without caps; N, C: chain ends. Non-standard residues stand in square brackets, D forms with d. Residues, ends and D or L forms follow the SMILES beside them. Chains are numbered I, II in the order given. Actinocin(9to1) = Cc1c2oc3c(C)ccc(C(=O)[*:1])c3nc-2c(C(=O)[*:2])c(N)c1=O; NMeV = CN[C@H](C(=O)O)C(C)C; Sar = CNCC(=O)O

Assay [1] can be described thus: liver-stage malaria parasite growth inhibition, primary screen, cell-based, HepG2, luciferase luminescence, HepG2 viability (AID 624349; in the data active = parasite load remaining mostly below about 12%, no sharp cut-off; inactive = mostly above about 10%;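 also: 100% = mean of DMSO negative control wells on the same plate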). Conditions: P. berghei liver stage in HepG2, luciferase luminescence, concentration not given here; parasite load remaining: stronger effect = lower value; viability: measured here: HepG2 viability without parasites.
The nature of assay [2]: Cy5 fluorescence interference with SSB-bound oligo, artefact control for HCV NS3 helicase inhibitor project, biochemical, NIH Clinical Collection, E. coli SSB (AID 743268).
Assay [3] relates to Hepatitis C virus NS3 helicase. Nature of the assay: HCV NS3 helicase inhibitors, primary screen, biochemical, fluorescence polarization, NIH Clinical Collection (AID 743270). The settings on record: NS3 helicase binding to Cy5-dT15 DNA, stronger effect = higher value, concentration not given here. A general note: In fluorescence polarisation assays a small probe gives low polarisation when free and higher when bound to something large.

Assay [4] deals with Single-stranded DNA-binding protein (Escherichia coli (strain K12)) (UniProt P0AGE0). Put plainly: E. coli SSB displacement from DNA, counter-screen for HCV NS3 helicase inhibitor project, biochemical, fluorescence polarization, NIH Clinical Collection (AID 743271; in the data active = inhibition above about 28%). The settings on record: stronger effect = higher value, concentration not given here. (In general: A counterscreen serves to expose hits that act by an unwanted route or on another target.)

Assay [5] in a line: fluorescence interference in NS3h assay format, artefact control for HCV NS3 helicase inhibitor project, biochemical, NIH Clinical Collection (AID 743272).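 Also: HCV NS3 helicase with a Cy5 labelled single stranded DNA probe.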 The settings on record: fluorescence interference counterscreen, stronger effect = lower value.
In assay [6] the test system is Neuropilin-2 / VEGF-C interaction (human). Nature of the assay: inhibitors of NRP2–VEGF-C binding, biochemical, microplate binding format, z-score (AID 743281). Conditions: microplate NRP2/VEGF-C binding assay; stronger effect = lower value.
A short description of assay [7]: stimulators of nuclear beta-catenin in C2C12, primary screen, imaging, WNT3A-conditioned medium, mouse C2C12, NPC library (AID 1117326; in the data active = nuclear beta-catenin stimulation mostly above about 4.2%, no sharp cut-off; inactive = mostly below about 10%). The settings on record: stronger effect = higher value.

`CN1[C@@H]2CC[C@H]1CC(OC(=O)c1c[nH]c3ccccc13)C2` (stereo partly specified): in assay [1], the parasite load remaining is 118% (inactive) and 21.9% (inactive). In addition, the viability in assay [1] is 102% and 67.5%. The fluorescence ratio in assay [2] is 1.02 (inactive); in assay [5], 0.9 (inactive). The inhibition is -3.56% (inactive) in assay [3] and -3.95% (inactive) in assay [4]. Also, in assay [6], the z-score is -0.714 (inactive). Also, the nuclear beta-catenin stimulation in assay [7] (at 10 µM) is 1.1% (inactive); in assay [7] (stimulation, at 2 µM) it was 1.6%.
For `Nc1[nH]c(=O)ncc1F`, in assay [1], the parasite load remaining was 85.3% (inactive) and 51.1% (inactive) and 109% (inactive). Moreover, the viability in assay [1] is 93.3% and 117% and 86.7%. Moreover, the fluorescence ratio in assay [2] was 1.01 (inactive); in assay [5], 0.97 (inactive). Further, the inhibition was -6.73% (inactive) in assay [3] and -1.64% (inactive) in assay [4]. In addition, in assay [6], the z-score is -0.751 (inactive). The nuclear beta-catenin stimulation was 0.9% (inactive) in assay [7] (at 10 µM) and 1.7% in assay [7] (stimulation, at 2 µM).
Consider `O=C(O)CCNC(=O)c1ccc(N=Nc2ccc(O)c(C(=O)O)c2)cc1`, for which the parasite load remaining in assay [1] is 105% (inactive) and 63.3% (inactive). In addition, the viability in assay [1] was 90.8% and 75.1%. Further, the fluorescence ratio is 0.93 (inactive) in assay [2] and 0.94 (inactive) in assay [5]. Further, the inhibition is -2.84% (inactive) in assay [3] and 1.97% (inactive) in assay [4]. The call in assay [6] was inactive. Also, the nuclear beta-catenin stimulation in assay [7] (at 10 µM) was 0.8% (inactive); in assay [7] (stimulation, at 2 µM), 0.3%.
As to `CCOc1cc(CC(=O)N[C@@H](CC(C)C)c2ccccc2N2CCCCC2)ccc1C(=O)O`, the parasite load remaining in assay [1] is 85.6% (inactive) and 16.6% (inactive) and 98.7% (inactive). Also, the viability in assay [1] was 77.8% and 183% and 76.2%. In addition, the fluorescence ratio in assay [2] and in assay [5] was 1.02 (inactive) throughout. Moreover, the inhibition in assay [3] was 5.94% (inactive); in assay [4], 2.21% (inactive). Further, in assay [6], the z-score was -0.286 (inactive). The nuclear beta-catenin stimulation in assay [7] (at 10 µM) is -1.5% (inactive); in assay [7] (stimulation, at 2 µM) it was 0.2%.
Turning to `Cc1c2oc3c(C)ccc(C(=O)N[C@@H]4C(=O)N[C@H](C(C)C)C(=O)N5CCC[C@H]5C(=O)N(C)CC(=O)N(C)[C@@H](C(C)C)C(=O)O[C@@H]4C)c3nc-2c(C(=O)N[C@@H]2C(=O)N[C@H](C(C)C)C(=O)N3CCC[C@H]3C(=O)N(C)CC(=O)N(C)[C@@H](C(C)C)C(=O)O[C@@H]2C)c(N)c1=O` (I: T[dV]P[Sar][NMeV] / II: T[dV]P[Sar][NMeV]; ester I:1-I:C, II:1-II:C; linker I:N-II:N via Actinocin(9to1)), in assay [1], the parasite load remaining was -0.02% (inactive). Besides, in assay [1], the viability stood at 31.5%. Moreover, the fluorescence ratio in assay [2] was 0.91 (inactive); in assay [5] it was 0.93 (inactive). In addition, the values for the inhibition in assay [3] and in assay [4] were 1.53% (inactive) and 2.76% (inactive), respectively. For the same compound, in assay [6], the z-score was -4.03 (active). The nuclear beta-catenin stimulation in assay [7] (at 10 µM) is 92.5% (active); in assay [7] (stimulation, at 2 µM) it was 109%.
For `OCc1cccnc1`, the parasite load remaining in assay [1] was 56.9% (inactive). Also, the viability in assay [1] amounted to 66.4%. Further, the fluorescence ratio was 0.93 (inactive) in assay [2] and 0.87 (inactive) in assay [5]. Also, the inhibition in assay [3] is -1.09% (inactive); in assay [4], -1.18% (inactive). Besides, the z-score in assay [6] was -0.624 (inactive). Further, the nuclear beta-catenin stimulation in assay [7] (at 10 µM) is 0.5% (inactive); in assay [7] (stimulation, at 2 µM) it was 1%.
In the case of `CC(C)c1ccc2oc3nc(N)c(C(=O)O)cc3c(=O)c2c1`, the parasite load remaining in assay [1] is 196% (inactive). For the same compound, in assay [1], the viability was 67.7%. In addition, the values for the fluorescence ratio in assay [2] and in assay [5] were 1.01 (inactive) and 0.99 (inactive), respectively. Moreover, the inhibition in assay [3] is 2.77% (inactive); in assay [4], 6.06% (inactive). The z-score in assay [6] was 0.737 (inactive). Also, the nuclear beta-catenin stimulation is 0.2% (inactive) in assay [7] (at 10 µM) and -1.6% in assay [7] (stimulation, at 2 µM).
As for `CN1CCN(C2=Nc3cc(F)ccc3Cc3ccccc32)CC1`, the parasite load remaining in assay [1] was 91.4% (inactive) and 40.9% (inactive). In assay [1], the viability is 62.6% and 67%. The fluorescence ratio in assay [2] is 0.91 (inactive); in assay [5] it was 0.9 (inactive). Moreover, the values for the inhibition in assay [3] and in assay [4] were -1.97% (inactive) and 1.97% (inactive), respectively. Moreover, in assay [6], the z-score was -0.511 (inactive). Further, the nuclear beta-catenin stimulation in assay [7] (at 10 µM) is -1.1% (inactive); in assay [7] (stimulation, at 2 µM), -3%.
With `Cn1c(NCCN(CCO)CCCc2ccc([N+](=O)[O-])cc2)cc(=O)n(C)c1=O`, the parasite load remaining in assay [1] was 109% (inactive) and 18.9% (inactive). Moreover, the viability in assay [1] is 77.5% and 73.5%. Further, the results for the fluorescence ratio in assay [2] and in assay [5] were 0.99 (inactive) and 0.97 (inactive), respectively. Also, the figures for the inhibition in assay [3] and in assay [4] were 0.4% (inactive) and 1.44% (inactive), respectively. Further, the z-score in assay [6] is 0.0586 (inactive). The nuclear beta-catenin stimulation is 0.1% (inactive) in assay [7] (at 10 µM) and 0.3% in assay [7] (stimulation, at 2 µM).
As for `CN(CCCN1c2ccccc2CCc2ccccc21)CC(=O)c1ccc(Cl)cc1`, in assay [1], the parasite load remaining was 66.2% (inactive). The viability in assay [1] stood at 68.6%. Moreover, the fluorescence ratio in assay [2] was 0.86 (inactive); in assay [5] it was 1.21 (active). Moreover, the inhibition in assay [3] was 7.52% (inactive); in assay [4], 2.98% (inactive). Moreover, the outcome in assay [6] was inactive. For the same compound, the nuclear beta-catenin stimulation was 1.2% (inactive) in assay [7] (at 10 µM) and -1.4% in assay [7] (stimulation, at 2 µM).
Consider `COc1cc(C)c(Cc2cnc(N)nc2N)cc1OC`, for which the parasite load remaining in assay [1] was 28% (inactive). For the same compound, in assay [1], the viability stood at 73.1%. Further, the fluorescence ratio in assay [2] was 1.02 (inactive); in assay [5] it was 0.95 (inactive). For the same compound, the results for the inhibition in assay [3] and in assay [4] were 1.98% (inactive) and 2.21% (inactive), respectively. For the same compound, in assay [6], the z-score is -0.323 (inactive). For the same compound, the nuclear beta-catenin stimulation is -0.5% (inactive) in assay [7] (at 10 µM) and 0.4% in assay [7] (stimulation, at 2 µM).
`O=C1CC2(CCCC2)CC(=O)N1CCNCC1COc2ccccc2O1` (stereo unspecified): the parasite load remaining in assay [1] was 46.8% (inactive). For the same compound, in assay [1], the viability stood at 69.1%. The fluorescence ratio in assay [2] and in assay [5] was 0.98 (inactive) each time. The inhibition in assay [3] was -8.95% (inactive); in assay [4], -4.33% (inactive). Moreover, the z-score in assay [6] is 0.317 (inactive). Moreover, the nuclear beta-catenin stimulation in assay [7] (at 10 µM) was 0.9% (inactive); in assay [7] (stimulation, at 2 µM), 0.6%.
Turning to `OCCOCCN1CCN(C2=Nc3ccccc3Sc3ccccc32)CC1`, the parasite load remaining in assay [1] is 49.4% (inactive) and 94% (inactive) and 56.9% (inactive). In assay [1], the viability was 95.1% and 77.7% and 206%. The fluorescence ratio was 1.02 (inactive) in assay [2] and 0.95 (inactive) in assay [5]. Also, the inhibition was 1.98% (inactive) in assay [3] and 1.44% (inactive) in assay [4]. In addition, the z-score in assay [6] is 0.105 (inactive). For the same compound, the nuclear beta-catenin stimulation in assay [7] (at 10 µM) was 3.8% (inactive); in assay [7] (stimulation, at 2 µM), 2.1%.
Consider `CNNCc1ccc(C(=O)NC(C)C)cc1`, for which the parasite load remaining in assay [1] is 101% (inactive) and 80.5% (inactive) and 21.4% (inactive). In addition, the viability in assay [1] is 76.9% and 70.8% and 66.5%. The results for the fluorescence ratio in assay [2] and in assay [5] were 1.04 (inactive) and 1.02 (inactive), respectively. Besides, the inhibition was 1.19% (inactive) in assay [3] and -0.1% (inactive) in assay [4]. The z-score in assay [6] was -0.83 (inactive). Also, the nuclear beta-catenin stimulation in assay [7] (at 10 µM) was -2% (inactive); in assay [7] (stimulation, at 2 µM), 1%.

By viability is commonly meant a read-out of living cells in per cent, often relative to untreated cells. What is called inhibition is the drop in the measured response relative to a control, in per cent.

For the origin of these results see PubChem BioAssay.
